Source: PubChem BioAssay (National Center for Advancing Translational Sciences (NCATS))
WRN helicase inh-1 – qHTS for Inhibitors of WRN Helicase. Bifunctional 3'-5' exonuclease/ATP-dependent helicase WRN (Homo sapiens), Q14191. WRN helicase unwinding, fluorescent forked duplex, kinetic. Potency, µM (series often up to 114 µM), for inactives: top-dose activity change, negative = inhibition, hits mostly inhibitors. 360,000 tested, 0.46% active; further: on the % scale 0 is the no-effect control and ±100 the full control effect; nearly all actives have a fitted effect of over 55% in size
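WRN at 20 nM final preincubated with compound 15 min at room temperature; reaction started with 100 nM fluorophore/quencher forked duplex oligonucleotide and 2 mM ATP final. Unwinding followed kinetically by red fluorescence (ex 525, em 598 nm).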
Pol beta inh – qHTS Assay for Inhibitors of DNA Polymerase Beta; P06746; Pol beta primer extension/strand displacement, fluorescence kinetic; Potency, µM (highest dose often 114 µM), for inactives: top-dose activity change, negative = inhibition, actives largely listed as inhibitors; 340,000 tested, 1.3% active; AID 485314, 2010; further: on the % scale 0 is the no-effect control and ±100 the full control effect
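Enzyme-only controls used 10 nM Pol beta; buffer lacking enzyme served as negative control. Compound preincubated 15 min, then 50 nM substrate added; 0 and 10 min reads at room temperature.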
FEN1 inh-1 – qHTS Assay for the Inhibitors of Human Flap endonuclease 1 (FEN1); P39748; Recombinant FEN1 flap cleavage, fluorescence, 15 min; Potency, µM (titrated, usually from 114 µM), for the others: at the highest dose activity change, negative = inhibition, actives largely listed as inhibitors; 390,000 tested, 0.35% active; further: on the % scale 0 is the no-effect control and ±100 the full control effect; nearly all actives have a fitted effect of over 65% in size
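Recombinant FEN1 (10 nM) was preincubated with pin-transferred compounds for 15 min at room temperature, then flap DNA substrate (50 nM final) was added. Plates were read at 0 and 15 min, and normalized concentration–response data were fitted to a four-parameter Hill equation.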
Pol eta inh-1 – qHTS for Inhibitors of Polymerase Eta; DNA polymerase eta (Homo sapiens), Q9Y253; Potency, µM (series often up to 114 µM), without a hit: at the top dose activity change, negative = inhibition, hits mostly inhibitors; AID 588591, 2011; recombinant Pol eta, fluorescent DNA replication assay; 390,000 tested, 1.2% active; further: on the % scale 0 is the no-effect control and ±100 the full control effect
Target sequence (Q9Y253 whole entry, looked up): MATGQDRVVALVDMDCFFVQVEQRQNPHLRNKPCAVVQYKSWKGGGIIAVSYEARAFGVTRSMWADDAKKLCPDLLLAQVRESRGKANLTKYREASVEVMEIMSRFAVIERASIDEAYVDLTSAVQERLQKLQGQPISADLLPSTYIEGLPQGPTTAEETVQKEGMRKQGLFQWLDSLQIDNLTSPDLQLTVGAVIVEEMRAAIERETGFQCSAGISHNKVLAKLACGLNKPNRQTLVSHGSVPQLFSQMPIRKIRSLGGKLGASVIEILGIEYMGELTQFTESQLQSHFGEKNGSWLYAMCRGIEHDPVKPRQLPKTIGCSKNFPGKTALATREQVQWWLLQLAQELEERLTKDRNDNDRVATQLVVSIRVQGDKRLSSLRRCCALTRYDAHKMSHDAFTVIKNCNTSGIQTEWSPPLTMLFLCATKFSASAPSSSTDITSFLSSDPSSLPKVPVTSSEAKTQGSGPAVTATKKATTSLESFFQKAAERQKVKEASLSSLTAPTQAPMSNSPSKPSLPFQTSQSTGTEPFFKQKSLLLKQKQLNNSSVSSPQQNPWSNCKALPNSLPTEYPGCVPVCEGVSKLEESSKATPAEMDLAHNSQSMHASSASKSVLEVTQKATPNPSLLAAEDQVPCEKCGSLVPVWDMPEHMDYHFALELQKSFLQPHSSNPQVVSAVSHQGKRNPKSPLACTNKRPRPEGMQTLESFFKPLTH
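Pol eta at 10 nM preincubated with compounds 15 min at room temperature; reaction started with fluorescent substrate (50 nM final) and read kinetically at 0 and 10 min.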
Pol kappa inh-1 – qHTS for Inhibitors of Polymerase Kappa. DNA polymerase kappa (Homo sapiens), Q9UBT6. purified Pol kappa, fluorescent DNA synthesis assay, 10 min. Potency, µM (titrated, usually from 107 µM), without a hit: at the highest dose activity, negative = inhibition, most hits filed as inhibitors. 400,000 tested, 0.53% active. AID 588579, 2011; further: on the % scale 0 is the no-effect control and ±100 the full control effect
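Kinetic fluorescence readout at 0 and 10 min followed reaction start with substrate at 50 nM final. Beforehand, enzyme (10 nM Pol kappa) stood 15 min with compound at room temperature; buffer-only wells were negative controls.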
Pol iota inh – qHTS for Inhibitors of Polymerase Iota. Potency, µM (series often up to 115 µM), for the others: at the highest dose activity, negative = inhibition, most hits filed as inhibitors. Pol iota fluorescent replication assay, 10 min. AID 588590, 2011. 390,000 tested, 1% active
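Pol iota at 10 nM preincubated 15 min with compounds at room temperature; reaction started with fluorescent substrate, 50 nM final. Fluorescence read kinetically at 0 and 10 min; buffer-only wells as negative control.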
Pol kappa inh-2 – qHTS for Inhibitors of Polymerase Kappa: Confirmatory Assay for Cherry-picked Compounds | 920 tested, 76% active | purified Pol-kappa, fluorescent strand-displacement substrate | shares compounds with Pol eta inh-1 | Potency, µM, most hits filed as inhibitors
Pol eta inh-2 – qHTS for Inhibitors of Polymerase Eta: Confirmatory Assay for Cherry-picked Compounds; AID 720502, 2013; shares compounds with Pol eta inh-1; 2,600 tested, 64% active; Pol eta primer extension, TAMRA/BHQ fluorescence, 10 min; Potency, µM, hits mostly inhibitors
FEN1 inh-2 – qHTS Assay for the Inhibitors of FEN1: Confirmatory Assay for Cherry-picked Compounds; Potency, µM, most hits filed as inhibitors; AID 720498, 2013; FEN1 flap cleavage, TAMRA/BHQ2 fluorogenic DNA substrate; shares compounds with FEN1 inh-1; 880 tested, 79% active; further: nearly all actives have a fitted effect of over 60% in size
WRN helicase inh-2 – qHTS for Inhibitors of WRN Helicase: Confirmatory Assay for Cherry-picked Compounds. shares compounds with WRN helicase inh-1. WRN helicase DNA unwinding, fluorescence kinetic. Potency, µM (titrated, usually from 57.1 µM), for the others: top-dose activity, negative = inhibition, actives largely listed as inhibitors. 610 tested, 63% active; further: nearly all actives have a fitted effect of over 65% in size
TO displacement – qHTS for Inhibitors of WRN Helicase: Thiazole Orange DNA Binding Counterscreen. shares compounds with WRN helicase inh-1. thiazole orange DNA binding displacement, fluorescence. Potency, µM (highest dose often 57.1 µM), for the others: top-dose activity change, negative = inhibition, usual class: inhibitors. 610 tested, 10% active. AID 720499, 2013;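 further: drop in dye fluorescence marks compound binding to DNA; on the % scale 0 is the no-effect control and ±100 the full control effect; nearly all actives have a fitted effect of over 60% in size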
BLM counter – qHTS for Inhibitors of WRN Helicase: BLM Helicase Counterscreen for WRN Inhibitors; Potency, µM (titrated, usually from 57.1 µM), without a hit: at the top dose activity change, negative = inhibition, actives largely listed as inhibitors; Recombinant BLM helicase DNA unwinding, red fluorescence; 610 tested, 60% active; shares compounds with WRN helicase inh-1; AID 720503, 2013; further: nearly all actives have a fitted effect of over 60% in size
* marks the source's active call; other numbers are inactive results; ? = inconclusive; nt = not tested or not shown; [ ] = another dose, or the depositor's remark. Sampled rows, rich in hits. Any-hit rate of the full collection: about 2.4%. The call rests on the fitted dose curve; in most records, active means well fitted curve in the direction sought with a large enough effect; inconclusive means small, poorly fitted or top-dose-only effect, or another doubt; inactive means no such curve, though single readings can be large; an effect the other way counts as inactive or inconclusive. Potency means the concentration at half of the fitted maximal effect.

SMILES	WRN helicase inh-1	Pol beta inh	FEN1 inh-1	Pol eta inh-1	Pol kappa inh-1	Pol iota inh	WRN helicase inh-2	TO displacement	BLM counter	others
N#CC1=C(N)Oc2c(c(=O)oc3ccccc23)C1c1ccc([N+](=O)[O-])o1 (stereo not given)	?	?	50µM*	20µM*	50µM*	?	nt	nt	nt	Pol kappa inh-2=38*;Pol eta inh-2=85*
Cc1cc(/C=C2\C(=O)NC(=O)N(c3ccccc3)C2=O)c(C)n1-c1ccc(C(=O)O)c(Cl)c1	-9%[11.6 µM]	22µM*	-6%	10µM*	?	?	nt	nt	nt	Pol kappa inh-2=19*;Pol eta inh-2=34*
CC1CC(C)C(=O)[C@H](C(O)CC2CC(=O)NC(=O)C2)C1 (stereo not given in full)	nt	nt	nt	nt	0%[60.1 µM]	nt	nt	nt	nt
CC[N+](C)(CC)CCCCOc1ccc2c(c1)C(=O)c1cc(OCCCC[N+](C)(CC)CC)ccc1-2	40µM*	?	?	?	?	14µM*	nt	nt	nt	Pol eta inh-2=?;FEN1 inh-2=21*
Cc1cccc(Oc2nc3c(C)cccn3c(=O)c2/C=C(\C#N)c2nc3ccccc3s2)c1	nt	-17%	?	50µM*	-12%	-10%	nt	nt	nt	Pol kappa inh-2=42*;Pol eta inh-2=?;FEN1 inh-2=67*
N=C1/C(=C\c2ccc(OC(=O)c3ccccc3Cl)cc2)C(=O)N=C2SC(N3CCOCC3)=NN12	?	40µM*	?	22µM*	?	-81%	nt	nt	nt	Pol eta inh-2=38*
C=CCc1cc(C=C2C(=O)N(C)C(=O)N(C)C2=O)cc(OCC)c1OCc1ccccc1	45µM*	1%	-8%	?	-3%	-18%	-18%	-17%	?
COc1ccc(-n2c(O)c(/C=C3\C=Nc4ccccc43)c(=O)[nH]c2=O)cc1	0%	-21%	-17%	?	-5%	?	nt	nt	nt
O=c1c2ccccc2nc(/C=C/c2cccnc2)n1Cc1ccccc1	32µM*	39%	89µM*	?	-9%	2.8µM*	-7%	-9%	-29%
COC1C(O)C(C)O[C@H](OC2CC[C@@]3(C=O)C4CC[C@]5(C)C(C6=CC(=O)OC6)CC[C@@]5(O)C4CC[C@@H]3C2)C1O (stereo not given in full)	nt	nt	nt	nt	-3%[60.1 µM]	nt	nt	nt	nt
C=C(C)[C@@]12OC3(c4ccccc4)O[C@@H]1[C@@H]1[C@@H]4O[C@]4(CO)[C@@H](O)[C@]4(O)C(=O)C(C)=C[C@H]4[C@@]1(O3)[C@H](C)[C@H]2OC(=O)/C=C/C=C/c1ccccc1	nt	nt	nt	nt	-9%[60.1 µM]	nt	nt	nt	nt
O=C1NC(=O)N(CCC2=CCCCC2)C(=O)/C1=C/c1cccs1	?	?	?	?	-40%	?	nt	nt	nt	Pol eta inh-2=?
O=C(Oc1ccccc1)N1CCC[C@@]2(CCN(Cc3nccs3)C2)C1	nt	nt	nt	nt	-11%[60.1 µM]	nt	nt	nt	nt
Cc1[nH]c(=O)n(C(C)(C)C)c(=O)c1Cl	nt	nt	nt	nt	17%[60.1 µM]	nt	nt	nt	nt
CN1CCc2nc(N)c(C#N)c(-c3ccccc3)c2C1	-1%	-3%	-5%	-15%	0%	?	nt	nt	nt
CN1CCc2nc3sc(C#N)c(N)c3c(-c3cccs3)c2C1	-3%	-21%	?	-2%	-11%	20%	nt	nt	nt	FEN1 inh-2=?
Cn1cccc1/C=C1\C(=O)NC(=O)N(Cc2ccccc2)C1=O	?	?	-1%	35µM*	50µM*	22µM*	?	-13%	?	Pol eta inh-2=?
N#Cc1c(-c2csc(-c3no[n+]([O-])c3C#N)c2)no[n+]1[O-]	nt	nt	nt	nt	nt	nt	?	-15%	?	Pol eta inh-2=?
CC(C)Oc1ccc(CNC(=O)C2CCCN(S(=O)(=O)c3ccc4c(ccn4C)c3)C2)cc1 (stereo not given)	nt	-16%	4%	-18%	-6%[60.1 µM]	32%	nt	nt	nt
COc1cccc2c1C13CC[N+]4(CC5CC5)CO[C@]1(CCC(=O)C3)C4C2	nt	nt	nt	nt	1%[19.4 µM]	nt	nt	nt	nt
O=NN1CCCC1c1cccnc1 (stereo not given)	nt	nt	nt	nt	3%[19.4 µM]	nt	nt	nt	nt
CC(C)Oc1ccc(C2C(C#N)=C(N)Oc3c2c(=O)oc2ccccc32)cc1 (stereo not given)	2%	-7%	-6%	?	-16%	4%	nt	nt	nt
CN(C)c1ccc(C=C2C(=O)NC(=O)NC2=O)cc1[N+](=O)[O-]	?	-5%	-11%	4%	-7%	29%	nt	nt	nt
O=c1c2ccccc2nc(-c2ccco2)n1-c1nccs1	-34%[57.1 µM]	-2%	?	?	-36%	?	nt	nt	nt	Pol eta inh-2=?
CN1C(=O)NC(=O)/C(=C/c2ccc([N+](=O)[O-])s2)C1=O	?	?	?	22µM*	?	?	nt	nt	nt	Pol eta inh-2=76*;FEN1 inh-2=7.6*
O=[N+]([O-])c1ccc(N2CCCCCC2)c2nonc12	22µM*	20µM*	?	?	?	28µM*	nt	nt	nt	Pol eta inh-2=60*;FEN1 inh-2=43*
